Where “and” joins values, the source holds several entries; their conditions need not be identical. Equal values may be shown once. Results filed as inconclusive are left out. Some compounds were tested as several samples or in several runs, with calls that do not always agree. Calls of active or inactive are those of the source. Calls come from the whole dose curve; as a rule, active = well fitted activation curve with a large enough effect in the repeat runs; inconclusive = weak or mixed curves; inactive = no such curve, though single readings can be large or run the other way.
The molecules below were run against Nuclear receptor subfamily 1 group I member 2 (Homo sapiens) (UniProt O75469) (assay: Human pregnane X receptor (PXR) small molecule agonists, qHTS assay (AID 1346982; note: nearly all actives have a fitted effect of over 35% in size)). Details: PXR-Luc HepG2, CYP3A4 luciferase reporter, 24 h; series mostly up to 92.4 µM; activation: at the top concentration.
Chain of Nuclear receptor subfamily 1 group I member 2 (Homo sapiens) (O75469 whole entry, looked up): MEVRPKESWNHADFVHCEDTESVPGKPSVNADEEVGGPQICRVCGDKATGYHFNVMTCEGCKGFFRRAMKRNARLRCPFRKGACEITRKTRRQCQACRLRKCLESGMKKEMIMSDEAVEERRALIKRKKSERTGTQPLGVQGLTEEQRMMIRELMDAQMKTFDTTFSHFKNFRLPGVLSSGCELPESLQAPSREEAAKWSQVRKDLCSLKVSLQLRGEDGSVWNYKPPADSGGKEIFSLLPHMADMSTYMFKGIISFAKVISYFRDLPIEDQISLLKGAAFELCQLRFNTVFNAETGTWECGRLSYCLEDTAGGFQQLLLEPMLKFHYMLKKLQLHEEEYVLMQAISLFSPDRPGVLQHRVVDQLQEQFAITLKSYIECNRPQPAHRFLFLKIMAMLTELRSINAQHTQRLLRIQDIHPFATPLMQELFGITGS
Description: National Center for Advancing Translational Sciences [NCATS]
NIH Chemical Genomics Center [NCGC]
U.S. Environmental Protection Agency [EPA]
National Institutes of Environmental Health Sciences [NIEHS]
National Toxicology Program [NTP]
The human pregnane X receptor (hPXR) regulates the expression of several drug metabolizing enzymes and induction of these proteins is a major mechanism for developing drug resistance in cancer. One such key enzyme catalyzing the drug metabolism is cytochrome P450 3A4 (CYP3A4). Changes in CYP3A4 expression affect drug metabolism, thereby reducing the therapeutic efficacy and altering toxicological response to a drug and which finally causes adverse drug interaction. To screen Tox21 libraries for compounds that activate hPXR-mediated CYP3A4 gene expression, PXR-Luc HepG2 cells were used.
PXR-Luc HepG2 cells were dispensed at 2,000 per well in 5uL of assay medium containing 5% charcoal-stripped FBS into white solid bottom 1536-well plates (Corning Life Sciences, Corning, NY) using a Multidrop Combi (Thermo Scientific, Waltham, MA) dispenser. The assay plates were incubated at 37 C and 5% CO2 for 5hr, and then 23nL of compounds dissolved in DMSO and positive control were transferred using a Pintool station (Wako, San Diego, CA). The assay plates were incubated at 37C and 5% CO2 for 24hr. For luciferase read, 4uL of ONE-Glo reagent (Promega Corporation, Madison, WI) was added to each well of the assay plates using Flying Reagent Dispenser (FRD, Aurora Discovery, San Diego, CA) and incubated the assay plates at room temperature for 30min. The luminescence signal was quantified using a ViewLux plate reader (Perkin Elmer, Shelton, CT).
% is set by controls: 0 for no effect and ±100 for the full control effect; potency is the fitted concentration of half-maximal effect.

Row | SMILES | activation | Potency
1 | Clc1cc(Cl)c(-c2cc(Cl)c(Cl)cc2Cl)cc1Cl | 1.42% [at 42.5 µM] (inactive) | 
2 | CC[N+]1(CC)CCC(OC(=O)C(O)(c2ccccc2)c2ccccc2)C1 (stereo not given) | -5.16% [at 42.5 µM] (inactive) | 
3 | CCCCCON=O | -14.2% (inactive) | 
4 | Cc1c([N+](=O)[O-])c(C)c([N+](=O)[O-])c(C(C)(C)C)c1[N+](=O)[O-] |  | 48.6 µM (active)
5 | CCCCCCCCCCCCCCn1cc[n+](C)c1 |  | 3.86 µM (active) and 4.28 µM (active) and 21.7 µM (active)
6 | CN=C=O | 9.73% (inactive) | 
7 | CCN(CC)Cc1nccn1-c1ccc([N+](=O)[O-])cc1C(=O)c1ccccc1Cl |  | 10.6 µM (active)
8 | CCN1CCC2(CC1)COc1cc3c(cc12)N(C(=O)c1ccc(-c2ccc(-c4nnc(C)o4)cc2C)cc1)CC3 |  | 3.99 µM (active)
9 | CNC(C)(C)Cc1ccccc1 | -8.12% [at 42.5 µM] (inactive) | 
10 | c1ccc2nc(N3CCNCC3)ccc2c1 | 15.9% [at 42.5 µM] (inactive) | 
11 | COC(=O)/C=C(\C)OP(=O)(OC)OC | -13.2% (inactive) | 
12 | Cc1ccn2nc(S(=O)(=O)Nc3c(F)cccc3F)nc2n1 | -3.13% (inactive) | 
13 | ClC1=C(Cl)[C@]2(Cl)[C@H]3[C@H]([C@@H]4C=C[C@H]3C4)[C@@]1(Cl)C2(Cl)Cl |  | 34.3 µM (active) and inactive
14 | Cc1ccc([N+](=O)[O-])[c]2c1[O][Hg]2 |  | 0.668 µM (active)
15 | CC(C)C(Nc1ccc(C(F)(F)F)cc1Cl)C(=O)OC(C#N)c1cccc(Oc2ccccc2)c1 (stereo not given) |  | 13.8 µM (active)
16 | CC(=O)[O][Pb]([c]1ccccc1)([c]1ccccc1)[c]1ccccc1 | -57.6% (inactive) | 
17 | S=C=Nc1ccccc1 |  | 63.1 µM (active)
18 | O=S1OCC2C(CO1)C1(Cl)C(Cl)=C(Cl)C2(Cl)C1(Cl)Cl (stereo not given) |  | 24.4 µM (active) and inactive
19 | O=S(=O)(O)F |  | 53.8 µM (active)
20 | Clc1c(Cl)c(Cl)c(Cl)c(Cl)c1Cl | -14.4% [at 8.39 µM] (inactive) | 

Row | SMILES | activation | Potency
21 | O=C1C(Cl)=C(Cl)C(=O)C(Cl)=C1Cl |  | 60.9 µM (active) and 61.1 µM (active)
22 | CCNS(=O)(=O)C(F)(F)C(F)(F)C(F)(F)C(F)(F)C(F)(F)C(F)(F)C(F)(F)C(F)(F)F | 3.98% (inactive) | 
23 | COC(=O)c1cc(Oc2ccc(Cl)cc2Cl)ccc1[N+](=O)[O-] |  | 54.5 µM (active)
24 | CCN(CC)CCc1c[nH]c2ccccc12 | -14.7% (inactive) | 
25 | C=CCBr | 4.86% (inactive) | 
26 | O=S(=O)(NS(=O)(=O)C(F)(F)F)C(F)(F)F |  | 60.9 µM (active)
27 | [F][Sn]([c]1ccccc1)([c]1ccccc1)[c]1ccccc1 |  | 0.077 µM (active)
28 | CC(O)C(=O)[O][Hg][c]1ccccc1 (stereo not given) | -24.1% (inactive) | 
29 | [O]=[Cr](=[O])([OH])[O][Cr](=[O])(=[O])[OH] |  | 8.71 µM (active) and 9.67 µM (active)
30 | BrCCCBr | -0.858% (inactive) | 
31 | CCCN | -0.453% (inactive) | 
32 | Cc1ccccc1OP(=O)(Oc1ccccc1C)Oc1ccccc1C |  | 27.4 µM (active)
33 | Clc1ccc(C(c2ccc(Cl)cc2)C(Cl)Cl)cc1 |  | 19.6 µM (active)
34 | CCn1cc[n+](C)c1 (tested in a mixture with another compound) | 5.96% (inactive) | 
35 | C[C@@H]1CC2=CC(=O)CC[C@@H]2[C@H]2CC[C@@]3(C)[C@@H](CC[C@]3(C)O)[C@@H]21 | -2.71% [at 42.5 µM] (inactive) | 
36 | CCOP(=O)(OCC)Oc1cc(C)nc(C(C)C)n1 | 5.71% (inactive) | 
37 | Cc1cccc(Cc2cnc[nH]2)c1C | 6.89% [at 42.5 µM] (inactive) | 
38 | CC(C)=CC1C(C(=O)OC(C#N)c2cccc(Oc3ccccc3)c2)C1(C)C (stereo not given) |  | 17.2 µM (active)
39 | CCC(C)c1cccc(C(C)CC)c1O (stereo not given) | -3.82% (inactive) | 
40 | CCCC[N+]1(C)CCCC1 (tested in a mixture with another compound) |  | 69.4 µM (active)

Reference: PubChem BioAssay (Tox21)
